# This is a sample that favours compounds with a hit; in the whole collection about 1.5% have one here.
# Dyrk1A ADPGlo: blocks rat Dyrk1A kinase activity; Q63470; ADP-Glo luminescence, NFATc1 peptide; inhibition, % at 12.5 µM; hit rate 0.43% among 310,000; in the data active means inhibition above about 50%;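 further: plate controls were vehicle with enzyme for no effect and no enzyme for full effect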
# HIF act: HIF pathway transcriptional activation; U2OS HRE-luciferase reporter, luminescence; normalized: DMSO 0%, desferrioxamine 100%; activation, % at 7.5 µM (by protocol); hit rate 0.32% among 300,000;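 active means mean activation of at least 10% of the iron chelator positive control signal, with at least half of replicates also reaching 10%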
# PP5 inh: PP5 (human) phosphatase inhibition | purified PP5c, OMFP substrate fluorescence | inhibition, % at 6.7 µM | P53041 | AID 1987 | hit rate 0.18% among 320,000;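 active means inhibition above the campaign's mean inhibition across all tested compounds plus 3 SD, cut at about 9.5% in these data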;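 further: 0% = DMSO only and 100% = 100 µM cantharidin control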
# STK33 kinase inh: human STK33 kinase inhibition; hit rate 0.073% among 320,000; inhibition, % at 10 µM; Q9BYT3; purified STK33, MBP phosphorylation, ADP-Glo luminescence;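 active means inhibition at or above 25%, using the most active replicate where run in duplicate; inactive means inhibition below 25%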
# Target sequence (Q9BYT3 whole entry, looked up): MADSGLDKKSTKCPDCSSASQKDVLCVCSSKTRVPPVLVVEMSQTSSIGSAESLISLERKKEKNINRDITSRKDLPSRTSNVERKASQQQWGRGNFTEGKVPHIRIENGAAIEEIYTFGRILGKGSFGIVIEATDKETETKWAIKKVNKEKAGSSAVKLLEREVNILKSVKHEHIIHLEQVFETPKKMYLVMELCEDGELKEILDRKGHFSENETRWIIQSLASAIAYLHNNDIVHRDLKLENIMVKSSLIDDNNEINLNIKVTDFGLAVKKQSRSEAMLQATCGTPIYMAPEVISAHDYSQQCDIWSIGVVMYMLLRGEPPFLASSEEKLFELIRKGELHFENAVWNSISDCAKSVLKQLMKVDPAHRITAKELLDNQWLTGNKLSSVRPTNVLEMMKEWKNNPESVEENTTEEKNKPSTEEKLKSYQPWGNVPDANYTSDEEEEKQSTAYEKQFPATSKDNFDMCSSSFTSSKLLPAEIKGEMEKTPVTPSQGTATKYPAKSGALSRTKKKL
# PP1 counter: blocks human PP1-alpha phosphatase, a PP5 counter-screen; purified PP1alpha, OMFP fluorescence; AID 2235; hit rate 0.9% among 320,000; P62136; inhibition, % at 6.7 µM;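 active means inhibition above the mean inhibition of all tested compounds plus 3 SD, computed separately for each screening campaign, cut at about 15% in these data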
# PP1 inh confirm: confirmation of human PP1 phosphatase inhibitors. shares compounds with PP1 counter. purified PP1alpha, OMFP substrate fluorescence. inhibition, % at 6.7 µM. hit rate 52% among 1,900. AID 2358;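 active means mean PP1 inhibition above a set limit taken from the earlier primary screen, cut at about 15% in these data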
# PP5 counter: inhibits human PP5 phosphatase in PP1 counter-screen | shares compounds with PP1 counter | purified PP5c, OMFP fluorescence | inhibition, % at 6.7 µM | hit rate 4% among 1,900 | AID 2360;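 active means mean PP5 inhibition over triplicate wells above about 9.5% taken from the earlier PP1 screen, limit read from the data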
# Starred values were filed as active, the others as inactive; . = not tested or not shown.
SMILES,Dyrk1A ADPGlo,HIF act,PP5 inh,STK33 kinase inh,PP1 counter,PP1 inh confirm,PP5 counter
C/C=C\C=C/C(=O)Nc1cccc(C2=NOC3(C2)C[C@@H](C(N)=O)N(C(=O)COc2ccc(Cl)cc2)C3)c1 (stereo partly drawn),-0.5,-0.7,3.4,-0.4,19.1*,-1.7,-3.9
CCOC(=O)N1CCC(c2cc(=O)n3[nH]c(C)c(-c4ccc(F)cc4)c3n2)CC1,-4.1,-0.2,2.6,-1.0,19.5*,13.0,-1.2
O=C(O)c1cccc(C(=O)O)n1,.,0.0,.,.,.,.,.
Brc1ccc(CSc2ccc3nnc(-c4ccccn4)n3n2)cc1,6.1,-0.3,-1.0,1.1,26.5*,19.8*,-5.2
CCOC(=O)c1sc(N2C(=O)C(O)=C(C(=O)c3ccco3)C2c2cccc(Cl)c2)nc1C (stereo not drawn),9.4,3.3,2.1,-0.3,26.7*,16.9*,-0.7
O=C(Nc1cccc(-c2nc3cccnc3s2)c1)c1ccc(Cl)nc1,4.7,0.4,3.5,-1.3,15.0,.,.
CCCn1c(CN2CCN(C(=O)OCC)CC2)nc2cc(NC(C)=O)ccc21,3.0,-5.6,0.8,-0.6,-0.9,.,.
C/C=C(\C)C(=O)Nc1cccc(C2=NOC3(C2)C[C@H](C(N)=O)N(C(=O)C(c2ccccc2)c2ccccc2)C3)c1 (stereo partly drawn),6.8,-0.7,-0.7,-1.2,2.8,.,.
c1cc2ccc3ccc(-n4cnnn4)c4ccc(c1)c2c34,16.9,-2.6,0.5,0.5,19.6*,23.3*,-0.9
CN(C(=O)COC(=O)c1ccc(=O)n(Cc2ccccc2)n1)c1ccccc1,4.2,1.2,1.6,0.0,-0.8,.,.
COc1cccc(N2C(=O)Nc3ccc(Br)cc3C2(O)C(=O)NCCCN(C)C)c1 (stereo not drawn),-0.9,-2.7,-1.8,-1.0,-2.9,.,.
COc1ccc(N2CCN(c3ccc(NC(=O)/C=C\C(=O)O)cc3)CC2)cc1,-3.6,0.6,1.4,-0.1,19.7*,-3.9,-5.0
COc1ccc(C2C(=O)c3ccccc3C2=O)cc1OC,-2.2,0.2,-0.3,0.5,-2.4,.,.
COc1ccc(NC(=S)NC(NC(=O)c2cccc(Cl)c2)C(Cl)(Cl)Cl)c([N+](=O)[O-])c1 (stereo not drawn),5.2,-0.4,4.2,.,17.9*,6.2,1.4
Cc1nn(-c2ccccc2)c(Cl)c1/C=N/Nc1ccc(S(=O)(=O)Nc2ccccc2C(=O)O)cc1[N+](=O)[O-],5.9,-0.2,3.3,1.2,19.9*,10.6,-1.7
Cc1onc(-c2c(Cl)cccc2Cl)c1C(=O)N=C(N)N1CCOCC1,.,-0.4,-0.8,-1.7,-4.7,.,.
CCn1cc(C(=O)O)c(=O)c2cc(F)c(N3CCN(S(=O)(=O)c4ccc(NC(C)=O)cc4)CC3)cc21,-0.8,0.0,4.5,-0.6,42.0*,31.6*,-5.0
Cc1cc(C2=NNC(=Nc3ccc(S(=O)(=O)N4CCOCC4)cc3)SC2)c(C)n1C,-3.4,0.6,0.0,0.4,17.8*,-0.5,-3.1
NC(=O)CC(NC(=O)c1ccc(Br)cc1)c1ccc(N2CCC(Cc3ccccc3)CC2)c([N+](=O)[O-])c1 (stereo not drawn),1.8,-0.7,-1.2,-0.7,19.8*,11.0,-2.3
COc1ccc(-c2ccc3c(N)c(C(=O)c4ccc(OC)c(OC)c4)sc3n2)cc1,-1.5,-0.4,2.1,-1.2,8.8,.,.
N#Cc1c(SCC(=O)Nc2nc3ccc(Br)cc3s2)sc2c(O)cc(=O)[nH]c12,48.3,0.1,0.0,5.1,17.7*,12.9,0.5
CCCSc1nnc(NC(=O)CSc2sc3c(O)cc(=O)[nH]c3c2C#N)s1,-0.2,-0.8,0.9,-2.2,13.8,.,.
COc1ccccc1/C=C/CN1CCC(n2nccc2NC(=O)CCc2ccccc2)CC1,-0.3,-0.8,3.1,0.3,-2.0,.,.
O=C(N/N=C/c1ccncc1)c1cccc(S(=O)(=O)Nc2ccc(Cl)cc2)c1,0.0,0.0,1.4,-0.1,20.8*,6.5,-3.8
COc1ccc(/C(CC2OC(=O)c3ccccc32)=N\NC(N)=O)cc1 (stereo not drawn),3.0,0.1,0.8,.,-4.6,.,.
SMILES,Dyrk1A ADPGlo,HIF act,PP5 inh,STK33 kinase inh,PP1 counter,PP1 inh confirm,PP5 counter
CCOC(=O)N1CCC(N2Cc3cccc(C(=O)NC(C)c4ccc5c(c4)OCCO5)c3C2=O)CC1 (stereo not drawn),15.8,-0.1,2.6,-0.7,-1.7,.,.
CCOCCCNS(=O)(=O)c1ccc(NC(=O)C2CC(=O)N(c3ccc(C)cc3)C2)cc1 (stereo not drawn),-4.7,-0.3,0.4,-0.5,-0.7,.,.
O=C(O)C1Nc2c(Cl)cc(Cl)cc2C2C=CCC12 (stereo not drawn),23.4,-1.5,0.4,-1.9,23.7*,4.1,-1.6
Cc1cccc(NC(=O)C2CCCN(S(=O)(=O)c3ccc4[nH]c(=O)ccc4c3)C2)n1 (stereo not drawn),-5.1,-0.4,-0.4,-0.6,1.3,.,.
COc1cc(OC)c(OC)cc1CN1CCN(Cc2cccn2C)CC1,2.8,-0.7,-1.4,-0.2,18.2*,3.6,5.0
O=C(N/N=C/c1cccnc1)c1sc2ccccc2c1Cl,0.5,0.1,0.6,-1.0,2.1,.,.
CC(=O)Nc1cccc(NC(=O)CSc2ncc(C(=O)Nc3ccc(F)cc3)c(=O)n2C)c1,2.2,-0.7,0.8,-0.1,33.6*,1.9,1.9
CC(=O)Nc1ccc(C(=O)N/N=C(\C)CC(=O)Nc2ccc(OCc3ccccc3)cc2)cc1,-2.3,-0.9,3.0,1.1,11.9,.,.
CCN1CCN(C(c2ccc(C(F)(F)F)cc2)c2ccc3cccnc3c2O)CC1 (stereo not drawn),-7.5,6.2,3.3,-0.9,18.3*,-6.2,-1.2
CCCn1c(NC(=O)c2ccccc2)nc2ccccc21,-3.0,0.7,0.9,12.8,-1.6,.,.
CCOC(=O)C1=C(C)N(CCCC(=O)O)C(=O)NC1c1ccc2ccccc2c1 (stereo not drawn),-0.9,-0.1,-0.3,0.0,-3.8,.,.
C=C(C)C(=O)Nc1cccc(C2=NOC3(C2)C[C@@H](C(N)=O)N(C(=O)c2ccc(OC)cc2)C3)c1 (stereo partly drawn),-17.2,-5.5,0.2,-0.4,18.2*,7.2,-1.2
CCCCN(C)CCNC(=O)CCNC(=O)Cn1ccc2ccccc2c1=O,0.3,0.0,-2.3,-1.1,-2.4,.,.
O=C(O)[C@@H](c1ccccc1)N1Cc2ccccc2C1=O,11.8,-0.4,2.5,0.1,24.1*,35.2*,-5.2
COc1ccc(/C=N\NC(=O)c2cc(O)c(O)c(O)c2)cc1COc1ccc(C(=O)OCC(C)C)cc1,-1.7,-7.7,7.0,0.7,26.8*,25.3*,0.1
CN(Cc1cnn(C)c1)C(=O)C1CCC(=O)N(Cc2ccc(Cl)cc2)C1 (stereo not drawn),-1.4,-0.3,0.4,-2.0,-3.6,.,.
O=C(NCCCn1ccnc1)c1cc(Cl)cc(Cl)c1,1.2,-0.4,-1.5,0.2,-1.1,.,.
CC1CCCN(S(=O)(=O)c2ccc(C(=O)Nc3nnc(C4CC4)o3)cc2)C1 (stereo not drawn),13.4,-0.3,6.2,0.0,26.4*,16.2*,-1.8
CC1CCCN(S(=O)(=O)c2ccc(C(=O)Nc3nnc(-c4ccccn4)o3)cc2)C1 (stereo not drawn),-62.6,-0.1,1.5,-2.1,18.2*,15.2*,-1.0

# Screening results: PubChem BioAssay, several laboratories
